Laboratory results published in PubChem BioAssay (NCATS).
Values joined by “and” are separate entries in the source; they are usually repeats but may differ in a detail not shown here. Identical values can stand only once. Active and inactive are the calls of the source. A call without a number means that no potency is given here. Unless noted, the call rests on the fitted dose curve.

Experiments:
[1] = target: Estrogen receptor (Homo sapiens) (UniProt P03372); assay: qHTS assay for small molecule antagonists of estrogen receptor alpha signaling (AID 588513; active means well fitted curve in the direction sought with a large enough effect in the signal ratio, with a control signal flat, not every such curve was filed as active; inconclusive means small, poorly fitted or top-dose-only effect, or effect the other way, or a change in a side signal; inactive means no such curve, though single readings can be large or run the other way; the % refers to the signal ratio; further: potency means the concentration at half of the fitted maximal effect); details: ER-alpha-UAS-bla HEK293, beta-lactamase ratio, antagonist mode; series mostly up to 76.9 µM
Method in brief: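 Antagonist mode: inhibition of 0.5 nM 17-beta-estradiol-driven beta-lactamase reporter in HEK 293 ER-alpha-UAS-bla cells, 18 h at 37C, CCF4 readout after 2 h at RT. Normalised to estradiol and DMSO; titration fitted to Hill.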

[2] = target: Estrogen receptor (Homo sapiens) (UniProt P03372); assay: qHTS assay for small molecule agonists of estrogen receptor alpha signaling (AID 588514); details: ER-alpha-UAS-bla HEK293, beta-lactamase ratio, 18 h; series mostly up to 76.8 µM; further: nearly all actives have a fitted effect of over 70% in size
Method in brief: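 ER-alpha-UAS-bla GripTite HEK293 cells, 5000/well in 2% charcoal/dextran-stripped FBS medium, treated with compound titrations 18 h at 37 C. CCF4 beta-lactamase read by fluorescence after 2 h RT; normalised to 20 nM 17-beta-estradiol (100%) and DMSO (0%), Hill fit for EC50 and efficacy.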

[3] = target: Bile acid receptor (Homo sapiens) (UniProt Q96RI1); assay: qHTS assay for small molecule antagonists of farnesoid X receptor signaling (AID 588526); details: HEK293T FXR-UAS-bla, beta-lactamase ratio, antagonist mode; series mostly up to 76.7 µM
Method in brief: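 Concentration-response titrations were fitted to the Hill equation for half-maximal inhibition and maximal response, with data normalised to 50 uM chenodeoxycholic acid and DMSO control wells. Cells: FXR-UAS-bla HEK293T, dialyzed FBS.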

[4] = target: Glucocorticoid receptor (Homo sapiens) (UniProt P04150); assay: qHTS assay for small molecule antagonists of glucocorticoid receptor signaling (AID 588533; active means well fitted inhibition curve with a large enough effect in the signal ratio, with a control signal flat, not every such curve was filed as active; inconclusive means small, poorly fitted or top-dose-only effect, or effect the other way, or a change in a side signal; the % refers to the signal ratio;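 further: cells stimulated with 2 nM dexamethasone as agonist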); details: HeLa MMTV-bla, GRE beta-lactamase ratio, antagonist mode, 18 h; series mostly up to 76.8 µM
Method in brief: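 Antagonist-mode qHTS: compound titrations added to GRE-bla HeLa cells, then dexamethasone 2 nM final; 18 h, 37 C. CCF4 FRET fluorescence normalized to dexamethasone and DMSO; IC50 from Hill fit.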

[5] = target: Peroxisome proliferator-activated receptor gamma (Homo sapiens) (UniProt P37231); assay: qHTS assay for small molecule agonists of peroxisome proliferator-activated receptor gamma signaling (AID 588536; active means well fitted curve in the direction sought with a large enough effect in the signal ratio, with a control signal flat, not every such curve was filed as active; inconclusive means small, poorly fitted or top-dose-only effect, or effect the other way, or a change in a side signal; inactive means no such curve, though single readings can be large or run the other way; the % refers to the signal ratio); details: HEK293 PPARg-UAS-bla, beta-lactamase ratio, 16 h, percent of rosiglitazone response, DMSO as zero; series mostly up to 76.7 µM
Method in brief: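 PPAR-gamma-UAS-bla HEK293 cells in medium with 1% charcoal/dextran-treated FBS were exposed to compounds for 16 h at 37 C. Beta-lactamase activity was read with CCF4 substrate (405 nm excitation, 460/530 nm emission).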

[6] = target: Peroxisome proliferator-activated receptor gamma (Homo sapiens) (UniProt P37231); assay: qHTS assay for small molecule antagonists of peroxisome proliferator-activated receptor gamma signaling (AID 588537; active means well fitted inhibition curve with a large enough effect in the signal ratio, with a control signal flat, not every such curve was filed as active; inconclusive means small, poorly fitted or top-dose-only effect, or effect the other way, or a change in a side signal; the % refers to the signal ratio;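 further: reporter cells co-stimulated with 50 nM rosiglitazone agonist during compound treatment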); details: HEK293 PPARg-UAS-bla, beta-lactamase ratio, antagonist mode; series mostly up to 76.8 µM
Method in brief: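 We seeded GeneBLAzer HEK293 reporter cells at 3000 per well, allowed 6-6.5 h attachment at 37 C, then co-treated with test compound titrations and 50 nM rosiglitazone overnight (16 h). Inhibition was quantified from 460/530 nm emission ratios.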

[7] = target: Vitamin D3 receptor (Homo sapiens) (UniProt P11473); assay: qHTS assay for small molecule agonists of vitamin D receptor signaling (AID 588543); details: HEK293T VDR-UAS-bla, beta-lactamase ratio, 16 h; series mostly up to 76.8 µM
Method in brief: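 Agonist-mode beta-lactamase reporter: HEK293T VDR-UAS-bla cells in charcoal-stripped 2% FBS, compound series 16 h 37 C, CCF4 2 h RT. EC50 from Hill fit, scaled against DMSO and 50 nM calcitriol control.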

[8] = qHTS assay for small molecule agonists of retinoid X receptor alpha signaling (AID 588544); details: HEK293T RXRa-UAS-bla, beta-lactamase reporter, 18 h; 530 nm emission
[9] = target: Retinoic acid receptor RXR-alpha (Homo sapiens) (UniProt P19793); assay: as above; details: HEK293T RXRa-UAS-bla, beta-lactamase reporter, 18 h; series mostly up to 76.7 µM
[10] = target: Thyroid hormone receptor beta (Homo sapiens) (UniProt P10828); assay: qHTS assay for small molecule agonists of thyroid hormone receptor beta signaling (AID 588545); details: TR-UAS-bla GripTite HEK 293, beta-lactamase ratio, agonist mode, 18 h, percent of T3 response, DMSO as zero; series mostly up to 76.7 µM
Method in brief: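 Stimulation of a TR-driven beta-lactamase reporter was quantified in GripTite HEK 293 cells. Compound series ran for 18 hrs; curves were normalized to T3 and DMSO controls and fitted to yield EC50.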

[11] = qHTS assay for small molecule antagonists of retinoid X receptor alpha signaling (AID 588546; active means well fitted inhibition curve with a large enough effect in the signal ratio, with a control signal flat, not every such curve was filed as active; inconclusive means small, poorly fitted or top-dose-only effect, or effect the other way, or a change in a side signal; inactive means no such curve, though single readings can be large or run the other way; the % refers to the signal ratio;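 further: cells stimulated with 9-cis-retinoic acid as agonist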); details: HEK293T RXRa-UAS-bla, beta-lactamase ratio, antagonist mode; measured here: W530 green channel, cytotoxicity proxy
Method in brief: (§1)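 Beta-lactamase reporter inhibition, read as CCF4 fluorescence ratio (ex 405, em 460/530 nm) after 2 h at RT. HEK293T UAS-bla cells, 2500/well, were stimulated with 9-cis-RA at 500 or 100 nM final alongside test compound for 18 h at 37 C.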

[12] = target: Retinoic acid receptor RXR-alpha (Homo sapiens) (UniProt P19793); assay: as above; details: HEK293T RXRa-UAS-bla, beta-lactamase ratio, antagonist mode
Method in brief: as §1

[13] = target: Glucocorticoid receptor (Homo sapiens) (UniProt P04150); assay: qHTS assay for small molecule agonists of glucocorticoid receptor signaling (AID 588532; active means well fitted curve in the direction sought with a large enough effect in the signal ratio, with a control signal flat; inconclusive means small, poorly fitted or top-dose-only effect, or a change in a side signal; inactive means no such curve, though single readings can be large or run the other way; the % refers to the signal ratio); details: HeLa MMTV-bla, beta-lactamase ratio, agonist, 18 h; stronger effect = higher value; percent of dexamethasone control, DMSO zero
Method in brief: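 MMTV-bla HeLa, beta-lactamase reporter; medium with 1% charcoal/dextran-stripped FBS; cpds up to 92 uM, 18 h, 37 C; CCF4 readout 460/530 nm; Hill fit → EC50, efficacy vs 0.1 uM dexamethasone = 100%.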

[14] = target: Vitamin D3 receptor (Homo sapiens) (UniProt P11473); assay: qHTS assay for small molecule antagonists of vitamin D receptor signaling (AID 588541); details: HEK293T VDR-UAS-bla, beta-lactamase ratio, antagonist mode; series mostly up to 76.7 µM;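 further: receptor activated by calcitriol during compound treatment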
Method in brief: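 VDR-UAS-bla HEK293T cells (2000/well, 2% charcoal-stripped FBS) were treated with titrated compounds plus 1-alpha,25-dihydroxyvitamin D3 (50 nM or 3 nM final) for 16 h at 37 C. CCF4 beta-lactamase fluorescence was read; Hill fits gave IC50.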

[15] = target: Androgen receptor (Homo sapiens) (UniProt P10275); assay: qHTS assay for small molecule agonists of androgen receptor signaling (AID 588515; active means well fitted curve in the direction sought with a large enough effect in the signal ratio, with a control signal flat; inconclusive means small, poorly fitted or top-dose-only effect, or effect the other way, or a change in a side signal; inactive means no such curve, though single readings can be large or run the other way; the % refers to the signal ratio); details: AR-UAS-bla HEK293, beta-lactamase ratio, agonist 16 h; stronger effect = higher value
Method in brief: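 EC50 and efficacy came from Hill fits of titrations (up to 92 uM) normalized to 30 nM R1881 as 100% and DMSO as 0%. Compound exposure was 16 h at 37 C on AR-UAS-bla HEK293 cells, with a 405/460/530 nm CCF4 fluorescence read.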

[16] = qHTS assay for small molecule antagonists of peroxisome proliferator-activated receptor delta signaling (AID 588535); details: HEK293T PPARd-UAS-bla, beta-lactamase FRET ratio, 18 h; 460 nm channel;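 further: cells co-treated with a PPAR-delta agonist as stimulator during compound exposure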
Method in brief: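 Reporter: UAS-bla under PPAR-delta response element, HEK293T host. Medium: 2% charcoal/dextran FBS. Dosing: titration, 18 hrs, 37 C. Detection: CCF4, 2 hrs RT, 405 ex/460 and 530 em.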

[17] = target: DNA dC->dU-editing enzyme APOBEC-3G (Homo sapiens) (UniProt Q9HC16); assay: qHTS for inhibitors of Vif-A3G interactions: Validation (AID 588379; active means well fitted curve in the direction sought with a large enough effect; inconclusive means small, poorly fitted or top-dose-only effect, or another doubt; inactive means no such curve, though single readings can be large; an effect the other way counts as inactive or inconclusive); details: Vif-A3G protein interaction assay; series mostly up to 46.1 µM
Method in brief: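 HeLa cells stably expressing Vif and A3G-eYFP, 700 cells/well, incubated overnight at 37 deg C, then exposed to compound overnight at 37 deg C. Inhibition of Vif-mediated degradation read as increased yellow fluorescence (Ex 488/Em 500-530) by laser-scanning cytometry.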

[18] = target: Androgen receptor (Homo sapiens) (UniProt P10275); assay: qHTS assay for small molecule antagonists of androgen receptor signaling (AID 588516; active means well fitted curve in the direction sought with a large enough effect in the signal ratio, with a control signal flat, not every such curve was filed as active; inconclusive means small, poorly fitted or top-dose-only effect, or effect the other way, or a change in a side signal; inactive means no such curve, though single readings can be large or run the other way; the % refers to the signal ratio); details: AR-UAS-bla HEK293, beta-lactamase ratio, antagonist mode, 16 h; series mostly up to 76.8 µM
Method in brief: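 Antagonist mode: inhibition of R1881-stimulated (10 nM final) bla reporter in GeneBLAzer AR HEK 293 cells, 16 h at 37C, compounds titrated. IC50 and efficacy from Hill-equation fits of 405/460–530 nm FRET ratios.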

[19] = qHTS for Inhibitors of ATXN expression: Validation of Cytotoxic Assay (AID 588349; active means well fitted curve in the direction sought with a large enough effect; inconclusive means small, poorly fitted or top-dose-only effect, or another doubt; inactive means no such curve, though single readings can be large; an effect the other way counts as inactive or inconclusive); details: cytotoxicity counter-screen for ATXN expression inhibitors, cell viability; series mostly up to 57.1 µM
Method in brief: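 HEK293 cells treated with titrated compound for 72 hr at 37 degrees C; viability read as intracellular ATP by CellTiter Glo luminescence.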

[20] = qHTS for Inhibitors of ATXN expression: Validation (AID 588378; active means well fitted curve in the direction sought with a large enough effect; inconclusive means small, poorly fitted or top-dose-only effect, or another doubt; inactive means no such curve, though single readings can be large; an effect the other way counts as inactive or inconclusive; further: nearly all actives have a fitted effect of over 75% in size); details: cell-based ATXN2 expression reporter assay, luminescence; series mostly up to 57.1 µM
Method in brief: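 Luciferase luminescence (Bright-Glo) from an ATXN2-FFLuc HEK293 line after 24 h compound exposure at 37 °C, preceded by a CellTiter-Fluor fluorescence viability read. Serial dilutions of a reference ATXN2 inhibitor and a luciferase inhibitor served as controls.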

Glucocorticoid receptor (Homo sapiens), sequence (P04150 whole entry, looked up): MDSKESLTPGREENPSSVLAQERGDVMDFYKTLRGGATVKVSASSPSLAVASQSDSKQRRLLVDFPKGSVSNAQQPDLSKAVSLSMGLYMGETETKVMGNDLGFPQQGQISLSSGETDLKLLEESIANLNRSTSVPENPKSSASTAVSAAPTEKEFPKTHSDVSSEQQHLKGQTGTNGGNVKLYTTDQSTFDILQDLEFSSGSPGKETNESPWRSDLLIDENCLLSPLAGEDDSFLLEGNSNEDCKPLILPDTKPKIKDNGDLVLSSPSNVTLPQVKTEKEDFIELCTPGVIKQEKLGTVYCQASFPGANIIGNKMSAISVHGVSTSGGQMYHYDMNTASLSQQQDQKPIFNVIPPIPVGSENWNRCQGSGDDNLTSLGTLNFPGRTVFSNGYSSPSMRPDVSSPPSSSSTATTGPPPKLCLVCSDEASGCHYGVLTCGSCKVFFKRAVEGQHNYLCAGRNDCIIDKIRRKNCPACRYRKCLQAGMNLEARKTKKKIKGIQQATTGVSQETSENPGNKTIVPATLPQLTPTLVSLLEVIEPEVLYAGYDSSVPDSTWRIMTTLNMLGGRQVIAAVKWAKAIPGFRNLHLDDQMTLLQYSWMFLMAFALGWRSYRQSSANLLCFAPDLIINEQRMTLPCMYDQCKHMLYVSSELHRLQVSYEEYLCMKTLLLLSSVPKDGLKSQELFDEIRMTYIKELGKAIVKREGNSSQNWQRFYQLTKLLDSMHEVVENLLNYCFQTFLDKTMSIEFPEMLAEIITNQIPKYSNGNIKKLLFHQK
Vitamin D3 receptor (Homo sapiens), sequence (P11473 whole entry, looked up): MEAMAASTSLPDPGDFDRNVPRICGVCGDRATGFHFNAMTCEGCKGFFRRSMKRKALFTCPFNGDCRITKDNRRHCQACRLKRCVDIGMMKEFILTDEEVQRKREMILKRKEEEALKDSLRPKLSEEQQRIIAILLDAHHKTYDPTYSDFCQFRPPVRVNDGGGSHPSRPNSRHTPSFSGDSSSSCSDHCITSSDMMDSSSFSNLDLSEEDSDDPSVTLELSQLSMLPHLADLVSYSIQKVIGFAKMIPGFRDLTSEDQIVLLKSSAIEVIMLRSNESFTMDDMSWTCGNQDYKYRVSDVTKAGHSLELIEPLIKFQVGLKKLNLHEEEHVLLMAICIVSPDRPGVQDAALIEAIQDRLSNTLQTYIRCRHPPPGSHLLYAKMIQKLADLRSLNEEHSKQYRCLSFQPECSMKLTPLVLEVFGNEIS
Estrogen receptor (Homo sapiens), sequence (P03372 whole entry, looked up): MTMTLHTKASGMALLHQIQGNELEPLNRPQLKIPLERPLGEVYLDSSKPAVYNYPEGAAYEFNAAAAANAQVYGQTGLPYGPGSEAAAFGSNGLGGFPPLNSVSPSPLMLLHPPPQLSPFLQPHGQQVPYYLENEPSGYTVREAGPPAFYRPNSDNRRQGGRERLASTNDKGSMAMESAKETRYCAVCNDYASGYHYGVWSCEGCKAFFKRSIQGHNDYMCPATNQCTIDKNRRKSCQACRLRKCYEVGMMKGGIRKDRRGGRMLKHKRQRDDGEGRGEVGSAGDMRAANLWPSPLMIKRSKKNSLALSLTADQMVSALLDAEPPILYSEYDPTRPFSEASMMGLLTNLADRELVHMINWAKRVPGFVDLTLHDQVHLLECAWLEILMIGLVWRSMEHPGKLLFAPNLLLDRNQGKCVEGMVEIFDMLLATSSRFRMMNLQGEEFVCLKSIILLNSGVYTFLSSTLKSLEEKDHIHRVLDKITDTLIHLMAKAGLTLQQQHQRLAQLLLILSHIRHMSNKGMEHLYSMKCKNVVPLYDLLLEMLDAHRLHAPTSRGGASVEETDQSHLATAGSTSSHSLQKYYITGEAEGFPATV
Retinoic acid receptor RXR-alpha (Homo sapiens), sequence (P19793 whole entry, looked up): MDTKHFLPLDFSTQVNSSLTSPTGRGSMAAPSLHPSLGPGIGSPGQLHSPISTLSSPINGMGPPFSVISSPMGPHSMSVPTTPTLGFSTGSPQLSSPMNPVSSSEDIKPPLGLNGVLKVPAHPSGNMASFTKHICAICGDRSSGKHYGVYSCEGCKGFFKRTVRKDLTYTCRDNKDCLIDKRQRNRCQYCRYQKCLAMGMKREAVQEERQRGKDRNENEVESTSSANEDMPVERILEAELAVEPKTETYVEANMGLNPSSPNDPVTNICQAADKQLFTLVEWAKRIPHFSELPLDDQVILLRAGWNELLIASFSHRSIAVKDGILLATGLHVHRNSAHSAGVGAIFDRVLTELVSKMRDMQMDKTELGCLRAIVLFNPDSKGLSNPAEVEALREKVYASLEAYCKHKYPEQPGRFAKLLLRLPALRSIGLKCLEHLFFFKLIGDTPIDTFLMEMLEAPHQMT
Peroxisome proliferator-activated receptor gamma (Homo sapiens), sequence (P37231 whole entry, looked up): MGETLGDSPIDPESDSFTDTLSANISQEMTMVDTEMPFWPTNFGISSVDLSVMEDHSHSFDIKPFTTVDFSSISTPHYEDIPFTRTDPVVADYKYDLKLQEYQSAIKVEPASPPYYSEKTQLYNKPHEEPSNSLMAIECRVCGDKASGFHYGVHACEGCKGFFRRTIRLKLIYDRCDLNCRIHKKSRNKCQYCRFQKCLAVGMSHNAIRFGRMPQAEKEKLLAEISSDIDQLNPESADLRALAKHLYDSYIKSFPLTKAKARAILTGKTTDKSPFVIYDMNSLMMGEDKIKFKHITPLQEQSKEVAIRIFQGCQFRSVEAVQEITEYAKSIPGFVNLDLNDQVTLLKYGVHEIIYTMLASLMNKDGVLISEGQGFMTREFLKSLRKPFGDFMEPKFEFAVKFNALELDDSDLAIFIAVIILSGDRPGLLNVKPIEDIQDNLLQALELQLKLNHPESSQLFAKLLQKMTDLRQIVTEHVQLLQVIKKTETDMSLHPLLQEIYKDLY
Androgen receptor (Homo sapiens), sequence (P10275 whole entry, looked up): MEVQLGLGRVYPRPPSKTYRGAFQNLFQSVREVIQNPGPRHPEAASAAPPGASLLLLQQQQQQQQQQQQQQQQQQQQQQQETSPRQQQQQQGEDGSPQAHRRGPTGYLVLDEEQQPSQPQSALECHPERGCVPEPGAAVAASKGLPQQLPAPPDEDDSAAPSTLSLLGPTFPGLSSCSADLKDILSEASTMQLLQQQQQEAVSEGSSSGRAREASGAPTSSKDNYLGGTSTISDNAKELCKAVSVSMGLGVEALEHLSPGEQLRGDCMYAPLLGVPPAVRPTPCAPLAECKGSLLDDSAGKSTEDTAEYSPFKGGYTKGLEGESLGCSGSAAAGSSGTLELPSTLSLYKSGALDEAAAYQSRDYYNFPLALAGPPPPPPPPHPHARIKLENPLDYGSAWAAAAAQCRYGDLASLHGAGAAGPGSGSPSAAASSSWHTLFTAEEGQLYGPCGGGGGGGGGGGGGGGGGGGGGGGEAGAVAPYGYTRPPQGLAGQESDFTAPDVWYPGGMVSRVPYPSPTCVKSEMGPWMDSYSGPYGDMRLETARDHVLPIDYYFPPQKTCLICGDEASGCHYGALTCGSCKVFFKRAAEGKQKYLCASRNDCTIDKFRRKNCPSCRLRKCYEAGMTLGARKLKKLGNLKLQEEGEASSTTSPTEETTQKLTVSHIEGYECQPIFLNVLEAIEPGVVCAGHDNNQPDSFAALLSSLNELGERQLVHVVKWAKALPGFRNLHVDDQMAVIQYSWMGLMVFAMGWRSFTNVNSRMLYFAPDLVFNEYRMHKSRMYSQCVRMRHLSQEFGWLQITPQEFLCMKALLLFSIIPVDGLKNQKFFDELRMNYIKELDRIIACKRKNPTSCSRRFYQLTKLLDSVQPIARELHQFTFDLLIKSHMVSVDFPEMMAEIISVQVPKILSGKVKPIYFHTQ
Bile acid receptor (Homo sapiens), sequence (Q96RI1 whole entry, looked up): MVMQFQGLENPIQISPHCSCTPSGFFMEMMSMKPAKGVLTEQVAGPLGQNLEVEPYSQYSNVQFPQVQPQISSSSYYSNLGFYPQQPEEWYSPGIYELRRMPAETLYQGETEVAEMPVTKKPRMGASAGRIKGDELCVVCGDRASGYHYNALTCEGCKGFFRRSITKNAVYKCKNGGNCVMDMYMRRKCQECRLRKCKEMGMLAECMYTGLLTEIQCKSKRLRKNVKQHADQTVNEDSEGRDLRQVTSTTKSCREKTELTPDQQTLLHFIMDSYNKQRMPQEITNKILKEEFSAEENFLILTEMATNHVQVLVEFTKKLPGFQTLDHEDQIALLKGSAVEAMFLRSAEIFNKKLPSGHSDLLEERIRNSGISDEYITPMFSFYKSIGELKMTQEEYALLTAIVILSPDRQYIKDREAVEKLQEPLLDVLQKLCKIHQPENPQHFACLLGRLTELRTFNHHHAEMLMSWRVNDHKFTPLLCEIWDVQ
Thyroid hormone receptor beta (Homo sapiens), sequence (P10828 whole entry, looked up): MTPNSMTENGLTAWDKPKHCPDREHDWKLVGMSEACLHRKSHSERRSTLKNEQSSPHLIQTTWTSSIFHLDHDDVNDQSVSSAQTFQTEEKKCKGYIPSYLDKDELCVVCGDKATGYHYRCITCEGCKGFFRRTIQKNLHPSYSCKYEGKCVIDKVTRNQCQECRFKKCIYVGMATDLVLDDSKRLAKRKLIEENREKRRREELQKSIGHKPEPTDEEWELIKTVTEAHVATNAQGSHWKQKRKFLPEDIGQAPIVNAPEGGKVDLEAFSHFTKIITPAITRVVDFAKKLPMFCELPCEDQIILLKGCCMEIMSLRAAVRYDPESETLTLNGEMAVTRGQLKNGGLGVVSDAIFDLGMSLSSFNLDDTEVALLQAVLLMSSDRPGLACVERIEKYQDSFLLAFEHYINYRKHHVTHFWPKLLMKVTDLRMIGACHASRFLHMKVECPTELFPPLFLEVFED
DNA dC->dU-editing enzyme APOBEC-3G (Homo sapiens), sequence (Q9HC16 whole entry, looked up): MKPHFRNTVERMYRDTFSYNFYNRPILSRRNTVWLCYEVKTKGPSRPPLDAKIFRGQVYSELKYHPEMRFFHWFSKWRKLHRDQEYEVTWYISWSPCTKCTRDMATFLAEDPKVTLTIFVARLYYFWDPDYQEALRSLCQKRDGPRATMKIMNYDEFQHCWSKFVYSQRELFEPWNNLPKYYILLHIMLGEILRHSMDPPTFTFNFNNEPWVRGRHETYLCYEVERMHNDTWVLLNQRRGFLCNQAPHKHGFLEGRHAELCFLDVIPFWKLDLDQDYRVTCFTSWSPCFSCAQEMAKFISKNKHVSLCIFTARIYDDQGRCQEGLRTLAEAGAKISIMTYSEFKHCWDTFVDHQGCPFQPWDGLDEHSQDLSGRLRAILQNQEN

Which Potency [1] does the source give for `O=C(O)c1ccc(S(=O)(=O)N(Cl)Cl)cc1` here?
The Potency was “inactive”.

What about the Potency [2] of the same compound?
The Potency was “inactive”.

And the outcome [3]?
The outcome was “inactive”.

And the outcome [4]?
Its outcome is “inactive”.

What about the outcome [5] of the same compound?
Its outcome is “inactive”.

What about the Potency [6] of the same compound?
Its Potency is “inactive”.

And the outcome [7]?
Its outcome is “inactive”.

What about the max response [8] of the same compound?
The max response was -8.23%.

And the outcome [9]?
Its outcome is “inactive”.

And the outcome [10]?
Its outcome is “inactive”.

And the max response [11]?
The max response was -4.72%.

And the max response [12]?
Its max response is 3.99% (inactive).

Which activation [13] does the source give for `C=C[C@@]1(C)CC(=O)[C@]2(O)[C@@]3(C)[C@@H](O)CCC(C)(C)[C@@H]3[C@H](O)[C@H](OC(C)=O)[C@@]2(C)O1` here?
The activation was 3.9% (inactive).

And the outcome [4]?
The outcome was “inactive”.

And the Potency [6]?
Its Potency is “inactive”.

And the Potency [14]?
The Potency was “inactive”.

And the outcome [7]?
Its outcome is “inactive”.

And the outcome [10]?
Its outcome is “inactive”.

Which Potency [1] does the source give for `COc1ccc(C(=O)c2ccccc2)c(O)c1` here?
The Potency was “inactive”.

And the activation [15]?
The activation was 0.242% (inactive) and -6.84% (inactive).

What about the outcome [3] of the same compound?
Its outcome is “inactive”.

What about the activation [13] of the same compound?
Its activation is 4.95% (inactive) and -5.72% (inactive).

And the outcome [4]?
Its outcome is “inactive”.

And the max response [16]?
The max response was -3.7% and 9.95%.

What about the outcome [5] of the same compound?
The outcome was “inactive”.

What about the Potency [6] of the same compound?
Its Potency is “inactive”.

And the outcome [10]?
Its outcome is “inactive”.

And the max response [11]?
The max response was 4.73% and -13.9%.

And the max response [12]?
The max response was -9.82% (inactive) and -18.3% (inactive).

For `CO[C@]12C[C@@H](COC(=O)c3cncc(Br)c3)CN(C)[C@@H]1Cc1cn(C)c3cccc2c13`, which outcome [17] is on record?
Its outcome is “inactive”.

For `Cl/C(=C\n1cncn1)c1ccc(Cl)cc1Cl`, which outcome [17] is on record?
The outcome was “inactive”.

With `Oc1c(Cl)cc(Cl)c(Cl)c1Cc1c(O)c(Cl)cc(Cl)c1Cl` as the compound, how does the activation [13] read?
Its activation is -7.2% (inactive) and -4.02% (inactive).

What about the Potency [14] of the same compound?
The Potency was “inactive”.

Which results are given for `CCCCCCCCCCCCCC(=O)OC(C)C`?
Potency [1]: inactive; Potency [18]: inactive; activation [13]: 5.08% (inactive); outcome [4]: inactive; outcome [5]: inactive; Potency [6]: inactive; Potency [14]: inactive; outcome [7]: inactive; max response [8]: -13.5%; outcome [9]: inactive; outcome [10]: inactive; max response [11]: -10.1%; max response [12]: 7.8% (inactive)

What does the source list for `COc1ccc(C(Cl)=C(c2ccc(OC)cc2)c2ccc(OC)cc2)cc1`?
Potency [1]: 1580 nM [inconclusive] (active); Potency [2]: inactive; activation [13]: 2.85% (inactive); outcome [4]: inactive; max response [16]: 23%; Potency [14]: inactive; outcome [7]: inactive; max response [8]: -9.29%; outcome [9]: inactive; outcome [10]: inactive; max response [11]: -0.236%; max response [12]: -16% (inactive)

Which outcome [4] does the source give for `CCCCCCCCCCCCCCCC(=O)O` here?
The outcome was “inactive”.

And the outcome [5]?
Its outcome is “inactive”.

And the Potency [14]?
The Potency was “inactive”.

And the outcome [7]?
The outcome was “inactive”.

What about the max response [8] of the same compound?
Its max response is -15.5%.

What about the outcome [9] of the same compound?
The outcome was “inactive”.

And the outcome [10]?
Its outcome is “inactive”.

What about the max response [11] of the same compound?
The max response was -11.4%.

And the max response [12]?
The max response was 0.179% (inactive).

Which outcome [19] does the source give for `NC(N)=NCc1cccc(I)c1` here?
Its outcome is “inactive”.

What about the outcome [20] of the same compound?
Its outcome is “inactive”.

Which results are given for `OC[C@H]1O[C@@H]2O[C@H]3[C@H](O)[C@@H](O)[C@@H](O[C@H]4[C@H](O)[C@@H](O)[C@@H](O[C@H]5[C@H](O)[C@@H](O)[C@@H](O[C@H]6[C@H](O)[C@@H](O)[C@@H](O[C@H]7[C@H](O)[C@@H](O)[C@@H](O[C@H]8[C@H](O)[C@@H](O)[C@@H](O[C@H]1[C@H](O)[C@H]2O)O[C@@H]8CO)O[C@@H]7CO)O[C@@H]6CO)O[C@@H]5CO)O[C@@H]4CO)O[C@@H]3CO`?
activation [13]: -6.02% (inactive); max response [8]: 2.91%; outcome [9]: inactive; outcome [10]: inactive; max response [11]: 2.41%; max response [12]: 10.2% (inactive)
